Assay results published in ChEMBL document CHEMBL1157539, “Thousands of chemical starting points for antimalarial lead identification” (Nature, 2010).

These compounds were tested on Plasmodium falciparum (assay: GSK_TCMDC: Inhibition of Plasmodium falciparum 3D7 in whole red blood cells, using parasite LDH activity as an index of growth. Test compounds present at 2uM).
Assay type: functional
Compound `COc1ccc(CN(C)CCCOc2ccc(NC(=O)c3cccc4c(=O)c5cccc(F)c5[nH]c34)cc2)cc1OC` has an Inhibition of 100%.
`CC(=O)N[C@H](C(=O)Nc1ccc(-c2ccc(-c3nc4cc(C(F)(F)F)ccc4[nH]3)s2)cc1)C(C)C` gave an Inhibition of 88%.
Compound `CCOc1cc(C)ccc1C1CCN(CCCCNC(=O)c2cccc(-c3ccc(C(F)(F)F)cc3)c2)CC1` has an Inhibition of 99%.
In the case of `Fc1ccc2[nH]c(-c3ccc(-c4ccc(CNCCc5ccncc5)cc4)s3)nc2c1.O=C(O)C(F)(F)F`, the Inhibition is reported as 99%.
With `Cl.O=C(c1cccc(COc2ccc3c(c2)CCN(C2CCCC2)CC3)c1)N1CCN(c2ccncc2)CC1` the Inhibition was 100%.
Work on `CCOC(=O)c1ccc(NC(=O)Nc2cccc(-c3ccc(-c4nc5cc(F)ccc5[nH]4)cc3)c2)cc1` yielded an Inhibition of 100%.
Work on `CCCC[C@@H](C(=O)NCc1ccccc1C(F)(F)F)N1C(=O)CCC1C(=O)Nc1ccc([N+](=O)[O-])cc1` (some centres not stated) yielded an Inhibition of 94%.
In the case of `FC(F)(F)c1cccc(CCNc2nccc(NCc3ccccc3Cl)n2)c1`, the Inhibition is reported as 89%.
`CCCc1cc(Cc2cnc(N)nc2N)cc2c1OC(C)C2C.Cl` (configuration not stated) was tested, and the Inhibition was 98%.
`Cc1cccc(C)c1CNc1ccnc2ccccc12.Cl` showed an Inhibition of 92%.
Work on `CC(C)CC(NC(=O)c1cc2ccccc2s1)C(=O)N1CCCCCC1c1ccc(C(C)(C)C)cc1` (configuration not stated) yielded an Inhibition of 91%.
Compound `CS(=O)(=O)N(CC(O)Cn1c2ccc(Cl)cc2c2cc(Cl)ccc21)c1ccccc1` (configuration not stated) has an Inhibition of 100%.
`CN1CCN(CC(=O)Nc2cccc(-c3ccc(-c4nc5cc(F)ccc5[nH]4)s3)c2)CC1` showed an Inhibition of 100%.

What follows are compounds tested on Plasmodium falciparum (assay: GSK_TCMDC: Inhibition of Plasmodium falciparum Dd2 in whole red blood cells, using parasite LDH activity as an index of growth. Test compounds present at 2uM).
Assay type: functional
Compound `Cc1ccc(Nc2nnc(SCC(=O)Nc3ccc(CN4CCCC4)cc3)s2)cc1` has an Inhibition of 0%.
`O=C(O)C(F)(F)F.Oc1ccc(CCCNc2nc(NCc3cccc4ccccc34)nc(N3CCNCC3)n2)cc1` gave an Inhibition of 4%.
`CCN(CC)/C(=N\C(=N)NCCCCCCNC(=N)/N=C(\Nc1ccc(Cl)cc1)N(CC)CC)Nc1ccc(Cl)cc1` gave an Inhibition of 96%.
Work on `O=C(/C=C/c1ccc(Cl)c(Cl)c1)NCCCCCN1CCC(CCNC(=O)Cc2ccc(Cl)cc2)CC1` yielded an Inhibition of 0%.
`O=C(O)C(F)(F)F.O=[N+]([O-])c1cccc(CNCC2CCN(Cc3ccc(C(F)(F)F)cc3)CC2)c1` showed an Inhibition of 23%.
For `CC(=O)Nc1ccc(OCCN(Cc2ccccc2C(F)(F)F)c2ccc(C#N)c(C(F)(F)F)c2)c(Cl)c1`, the Inhibition was 78%.
`NS(=O)(=O)c1cccc(Nc2nccc(-c3cnn4ncccc34)n2)c1` gave an Inhibition of 89%.
For `COc1cccc(-c2cnc(N)c(-c3nc4ccc(F)cc4[nH]3)c2)c1.Cl`, the Inhibition was 43%.
For `CCOc1ccc(C(C)NC(=O)C2COc3ccccc3O2)cc1OCC` (configuration not stated), the Inhibition was 100%.
`Cc1c(C(=O)C2CC2CN2CCC(N3CCCCC3)CC2)sc2ccccc12` (configuration not stated) gave an Inhibition of 19%.
In the case of `Br.CC1(C)N=C(N)N=C(N)N1OCCCOc1cccc(C(=O)O)c1`, the Inhibition is reported as 96%.
Compound `CC(=O)Nc1ccc(CN2CCCN(c3cc(NC(=O)c4cccc(C)c4)ccn3)CC2)cc1.O=C(O)C(F)(F)F` has an Inhibition of 10%.
`COc1cccc(CN2Cc3ccccc3OC3(CCN(Cc4c[nH]c5cnccc45)CC3)C2)c1.O=C(O)C(F)(F)F` gave an Inhibition of 83%.
In the case of `O=C(/C=C/c1cccc2c1OCO2)Nc1ccnc2ccncc12`, the Inhibition is reported as 35%.
With `CCN(CCO)CCc1cccc(Nc2nccc(-c3c(-c4ccc(NC(=O)N(CC)CC)cc4)nn4ccccc34)n2)c1.Cl` the Inhibition was 95%.
Work on `COc1ccc2nccc([C@@H](O)CN3CCC(NCc4cc5oc(=O)n(C)c5cc4F)CC3)c2c1.O=C(O)C(=O)O` yielded an Inhibition of 72%.
With `O=C(O)C(F)(F)F.c1cc(-c2ccc(CNCCCN3CCOCC3)cc2)cc(-c2nc3ccccc3[nH]2)c1` the Inhibition was 0%.
In the case of `CCCCCCN1CCCN(Cc2ccc(C(=O)Nc3ccc(C)c(F)c3)cc2)CC1.O=C(O)C(F)(F)F`, the Inhibition is reported as 58%.
`O=C(/C=C/c1ccc(Cl)c(Cl)c1)NCCCCCN1CCC(NC(=O)Nc2ccc3c(c2)OCO3)CC1` showed an Inhibition of 5%.
`CCN(CCS(C)(=O)=O)Cc1ccc(-c2ccc3ncnc(Nc4ccc(OCc5cccc(F)c5)c(Cl)c4)c3c2)o1.Cc1ccc(S(=O)(=O)O)cc1` gave an Inhibition of 63%.
For `O=C(Nc1ccc(Br)cc1)Nc1ccc(Cn2ncc(N3CCCNCC3)c(Cl)c2=O)cc1.O=C(O)C(F)(F)F`, the Inhibition was 15%.
`CCCCCOc1ccc(C(O)C(CN2CCCCC2)c2ccccc2)cc1.Cl` (configuration not stated) gave an Inhibition of 95%.
For `CC(C)Oc1cccc(-c2ccc(C(=O)NCC3CCCN(Cc4cccc(C(F)(F)F)c4)C3)s2)c1.O=C(O)C(F)(F)F` (configuration not stated), the Inhibition was 28%.
`Cl.N#Cc1ccc2c(c1)CCN(CCC1CCC(NC(=O)c3cc4cccc(Cl)c4[nH]3)CC1)CC2` (configuration not stated) gave an Inhibition of 78%.
With `CC(Cc1ccc(COc2ccc(CC(CO)NCCc3cccc(Cl)c3)cc2)cc1)NCCc1cccc(Cl)c1.Cl` (configuration not stated) the Inhibition was 86%.
Compound `O=C(Nc1ccc(Cl)cc1)Nc1cccc(CCNCc2ccccc2)c1.O=C(O)C(F)(F)F` has an Inhibition of 12%.
In the case of `COc1ccc(CN(C)CCCOc2ccc(NC(=O)c3cccc4c(=O)c5cccc(F)c5[nH]c34)cc2)cc1OC`, the Inhibition is reported as 96%.
`CC(=O)N[C@H](C(=O)Nc1ccc(-c2ccc(-c3nc4cc(C(F)(F)F)ccc4[nH]3)s2)cc1)C(C)C` showed an Inhibition of 61%.
In the case of `CCOc1cc(C)ccc1C1CCN(CCCCNC(=O)c2cccc(-c3ccc(C(F)(F)F)cc3)c2)CC1`, the Inhibition is reported as 55%.
With `Fc1ccc2[nH]c(-c3ccc(-c4ccc(CNCCc5ccncc5)cc4)s3)nc2c1.O=C(O)C(F)(F)F` the Inhibition was 100%.
In the case of `Cl.O=C(c1cccc(COc2ccc3c(c2)CCN(C2CCCC2)CC3)c1)N1CCN(c2ccncc2)CC1`, the Inhibition is reported as 35%.
`CCOC(=O)c1ccc(NC(=O)Nc2cccc(-c3ccc(-c4nc5cc(F)ccc5[nH]4)cc3)c2)cc1` gave an Inhibition of 97%.
Work on `CCCC[C@@H](C(=O)NCc1ccccc1C(F)(F)F)N1C(=O)CCC1C(=O)Nc1ccc([N+](=O)[O-])cc1` (some centres not stated) yielded an Inhibition of 2%.
`FC(F)(F)c1cccc(CCNc2nccc(NCc3ccccc3Cl)n2)c1` gave an Inhibition of 38%.
`CCCc1cc(Cc2cnc(N)nc2N)cc2c1OC(C)C2C.Cl` (configuration not stated) showed an Inhibition of 0%.
With `Cc1cccc(C)c1CNc1ccnc2ccccc12.Cl` the Inhibition was 10%.
`CC(C)CC(NC(=O)c1cc2ccccc2s1)C(=O)N1CCCCCC1c1ccc(C(C)(C)C)cc1` (configuration not stated) showed an Inhibition of 39%.
In the case of `CS(=O)(=O)N(CC(O)Cn1c2ccc(Cl)cc2c2cc(Cl)ccc21)c1ccccc1` (configuration not stated), the Inhibition is reported as 98%.
For `CN1CCN(CC(=O)Nc2cccc(-c3ccc(-c4nc5cc(F)ccc5[nH]4)s3)c2)CC1`, the Inhibition was 94%.
